Autofluor 339 – intrinsic fluorescence of library compounds, ex339/em460 – biochemical, MLSMR library, data from DPM-DC assay, artefact control, profiling panel. AID 709. compound autofluorescence, ex339/em460 nm, NADH buffer; hits give high values; 1 = no-compound wells, NADH background. 5.5% of 65,000 active. fluorescence fold increase at 10 µM;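 active = at 10 µM, mean starting fluorescence two-fold or more over control wells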;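 note: signal is the first read of a kinetic run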
DPM-DC inhibit – S. pneumoniae DPM-DC inhibition | calls only at 10 µM | AID 556 | purified DPM-DC, PK/LDH coupled NADH fluorescence | 0.49% of 65,000 active;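 active = the 320 compounds with the highest percent inhibition in the single-dose primary screen, excluding strongly autofluorescent ones, cut at about 32% in these data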;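 note: kinetic rate of NADH fluorescence loss reporting ADP formed by the decarboxylase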
NADH coupling – inhibition of NAD/NADH coupling enzymes, library profiling | coupled PK/LDH NADH assays, four targets | IC50, µM (series often up to 10 µM), for inactives: at the top dose inhibition | 0.02% of 65,000 active | AID 774;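 active = single-dose screening hits from any of four coupled enzyme assays that gave an IC50 when retested across doses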;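 note: the DPM-DC format reads NADH fluorescence rather than 340 nm absorbance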
MK inhibit – S. pneumoniae mevalonate kinase inhibition; purified MK, PK/LDH-coupled NADH absorbance 340 nm; inhibition, % at 10 µM; 0.48% of 65,000 active; AID 555;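 active = ranked among the strongest by inhibition in the single 10 µM screen, a fixed top-ranked set picked for dose follow-up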
Spn PMK inh – S. pneumoniae PMK inhibition; AID 539; 0.49% of 65,000 active; inhibition, % at 10 µM; purified PMK, PK/LDH-coupled NADH absorbance 340 nm;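 active = top-ranked compounds by inhibition in the single 10 µM screen, taking a fixed number of the strongest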;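 note: 0% = full reaction with DMSO carrier and 100% = background rate without enzyme reaction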
Abs 340nm – compounds absorbing at 340 nm; AID 708; fold change at 10 µM; 65,000 tested, under 10 active; compound absorbance at 340 nm, fold over control;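 active = at 10 µM dose, initial 340 nm absorbance at least 2 fold that of control wells; inactive = change under 2 fold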;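 note: initial absorbance extrapolated from kinetic A340 decline of NADH oxidation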
* = called active by the depositor; i = inactive; nt = not tested or not shown; + = active, no number. Most compounds without a hit are left out; they make up all but 6.3% or so of the library.

SMILES	Autofluor 339	DPM-DC inhibit	NADH coupling	MK inhibit	Spn PMK inh	Abs 340nm
Cc1cc(C)n(-c2nc3ccccc3[nH]c2=O)n1	2.8*	i	11.0%	3.0	17.0	1.06
C=CCn1c(SCc2nc3ccccc3c(=O)[nH]2)nnc1-c1cc2cc(Cl)ccc2o1	2.08*	i	11.0%	10.0	10.0	1.08
CCN1CCCC1CN(Cc1cc2cc(C)cc(C)c2[nH]c1=O)C(=O)Nc1ccccc1OC (stereo not drawn)	1.3	i	9.0%	11.0	16.0	1.03
COc1cc(NC(=O)c2ccc(Br)o2)c(C(=O)O)cc1OC	0.98	i	6.0%	8.0	7.0	1.13
Cc1ccc(SCc2cn3c(C)csc3n2)cc1	1.09	i	5.0%	7.0	9.0	1.01
O=C(CC1Sc2ncnn2C1=O)Nc1ccc(Br)cc1 (stereo not drawn)	1.07	i	5.0%	13.0	0.0	1.05
CCCCn1c(NC(=O)c2ccccc2Cl)c(C#N)c2nc3ccccc3nc21	3.95*	nt	5.0%	9.0	0.0	1.09
CN1CCN(CCCNC(=O)c2cc3c(=O)n(C)c4ccccc4c3s2)CC1	2.11*	nt	6.0%	12.0	0.0	1.17
CCOC(=O)c1cc(-c2ccncc2)nc2c1c(C)nn2C	5.06*	nt	12.0%	4.0	19.0	1.04
Cc1cc(OCC(=O)NCCO)ccc1Cl	1.11	i	3.0%	6.0	2.0	1.05
CC(C)(C)NC(=O)CSc1nnc(-c2ccccn2)n1-c1ccccc1	1.01	i	5.0%	3.0	28.0*	0.98
CCCCSc1nnc2nc(C)cc(C)n12	1.1	i	5.0%	7.0	8.0	1.02
c1coc(-c2nnc(-c3cccs3)o2)c1	3.35*	nt	6.0%	0.0	24.0	1
CC1=C(C(=O)OCC2CCCO2)C(c2ccccc2OC(C)C)C2=C(CC(c3ccco3)CC2=O)N1 (stereo not drawn)	3.32*	nt	6.0%	4.0	8.0	1.03
CN(C)CCCNC(CC(=O)Nc1ccc(Cl)cc1)C(=O)O (stereo not drawn)	1	i	4.0%	0.0	7.0	1.02
COc1ccc(CNC(=O)c2cnc3scc(C)n3c2=O)cc1	2.13*	nt	9.0%	5.0	13.0	1.18
COc1ccc(-c2oc3ncn(CCN4CCOCC4)c(=N)c3c2-c2ccc(OC)cc2)cc1	1.52	i	6.0%	10.0	16.0	1.06
COCCN1C=C(C(=O)OC)C(c2cc(Br)c(OC)c(OC)c2)C(C(=O)OC)=C1	2.26*	nt	6.0%	8.0	4.0	1.07
Cc1cccc(-n2c(=O)[nH]c3c(C(N)=O)nc(C(C)C)nc32)c1	4.95*	nt	5.0%	0.0	10.0	1.04
CCN(CC)CCCN(Cc1cc2cc3c(cc2[nH]c1=O)OCCO3)C(=O)Nc1ccccc1	3*	+	18.0%	9.0	10.0	1.04
CC(C)NC(=O)c1cc2c(-c3ccc(Cl)cc3)nn(C)c2s1	1.62	i	9.0%	5.0	9.0	1.09
CC(C)C1O/C(=N/C(=O)Nc2ccc(Cl)c(Cl)c2)NC1=O (stereo not drawn)	1.03	i	3.0%	0.0	9.0	0.99
COCCn1c(C)cc(C(=O)COc2nc3ccccc3nc2C)c1C	1.07	+	18.0%	9.0	13.0	1.09
COc1cc2c(cc1OC)-c1cc(N3CCCCCC3)nc(=O)n1CC2	2.47*	i	9.0%	2.0	15.0	1.21
C=CCOC(=O)COc1ccc2c(C)c(C)c(=O)oc2c1	2.15*	nt	7.0%	6.0	8.0	1.06
SMILES	Autofluor 339	DPM-DC inhibit	NADH coupling	MK inhibit	Spn PMK inh	Abs 340nm
COc1ccc(-n2nc3cc(C)c(NC(=O)c4cccnc4)cc3n2)cc1	3.26*	i	14.0%	8.0	10.0	1.14
CCCN(CCC)S(=O)(=O)c1ccc(C(=O)Nc2nnc(-c3cccc(OC)c3)o2)cc1	2.12*	nt	5.0%	0.0	11.0	1.02
Cc1cccc(C2Nc3ccccc3C(=O)N2CCc2ccccc2)n1 (stereo not drawn)	2.18*	nt	7.0%	7.0	7.0	1.03
COc1cc2nc(NCCN3CCOCC3)n3nc(-c4ccccc4)nc3c2cc1OC	2.88*	i	11.0%	7.0	14.0	1.02
O=C(O)CCc1ccc(-c2ccc(Cl)cc2)n1CC(=O)O	1.1	i	2.0%	3.0	2.0	1.04
Cc1cc(N2CCN(C)CC2)nc2ccc(NC(=O)c3ccc4c(c3)OCO4)cc12	1.07	i	4.0%	9.0	0.0	1.14
CCCCC(=O)Nc1ccccc1C#N	1.06	i	9.0%	13.0	10.0	1.02
COc1ccccc1N1CCN(C(=O)c2ccc(Br)s2)CC1	1	i	3.0%	9.0	0.0	1.04
COc1ccc(CN2CCN(C(=O)c3cccs3)CC2)cc1Br	1.07	i	21.0%	49.0*	13.0	1.06
Cc1cc(=O)oc2c(N)c(O)ccc12	1.1	i	3.0%	1.0	0.0	1.11
COc1cc2c(C)nc(C)c(C#N)c2cc1OC	1.44	i	4.0%	12.0	7.0	1.01
CCCCSc1nc(C)c(CC(=O)OC)c(=O)[nH]1	1.06	i	7.0%	14.0	6.0	0.97
Cc1cc2nc(NC3=NCN(Cc4cccnc4)CN3)nc(C)c2cc1C	1.1	i	5.0%	7.0	9.0	1.03
Cc1c(-n2cc(C(=O)O)c(=O)c3cc(F)c(N4CCCC4)c(F)c32)c(=O)n(-c2ccccc2)n1C	1.7	i	14.0%	11.0	0.0	1.09
Cc1cccc(N(C)c2cc(C)nc3nc(C)nn23)c1	1.03	i	7.0%	7.0	13.0	1.06
Cc1cc(OCC(=O)Nc2ccc3c(c2)OCCO3)ccc1Cl	1.04	i	3.0%	0.0	9.0	0.99
O=C(COc1nnc2ccccn12)N1CCN(S(=O)(=O)c2ccccc2)CC1	3.42*	nt	4.0%	12.0	13.0	1.01
CCOc1cc(S(=O)(=O)NCCc2ccccc2C)c(OCC)cc1-n1cnnn1	3.85*	nt	0.0%	0.0	0.0	1.06
O=C(Nc1ccc2oc(-c3ccccc3F)nc2c1)c1ccc2c(c1)OCCO2	3.25*	i	13.0%	3.0	15.0	1.03
Cc1ccc(-c2nnc3sc(-c4ccncc4)nn23)cc1	1.11	i	7.0%	5.0	8.0	1.06
CCOC(=O)c1cc(-c2ccc3c(c2)OCCO3)nc2c1c(C)nn2CCC#N	4.9*	nt	6.0%	0.0	11.0	1.05
O=C(NCC1CCCO1)c1nnc(Cc2ccc(F)cc2)o1 (stereo not drawn)	1.11	i	4.0%	0.0	11.0	1.03
Cc1ccccc1N(C)S(=O)(=O)c1ccc2[nH]cc(C(=O)NCC3CCCO3)c(=O)c2c1 (stereo not drawn)	2.15*	i	16.0%	0.0	21.0	1.01

Screening results (PubChem)
